POLK inh = inhibitors of human DNA polymerase kappa | Q9UBT6 | purified Pol kappa, fluorescent DNA synthesis assay, 10 min | Potency, µM (highest dose often 107 µM), usual class: inhibitors | 400,000 compounds, 0.53% hits | AID 588579
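Kinetic fluorescence readout at 0 and 10 min followed reaction start with substrate at 50 nM final. Beforehand, enzyme (10 nM Pol kappa) stood 15 min with compound at room temperature; buffer-only wells were negative controls.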
FEN1 inhibitor = human FEN1 inhibition; 390,000 compounds, 0.35% hits; P39748; Potency, µM (titrated, usually from 114 µM), most hits filed as inhibitors; Recombinant FEN1 flap cleavage, fluorescence, 15 min; AID 588795; also: nearly all actives have a fitted effect of over 65% in size
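Recombinant FEN1 (10 nM) was preincubated with pin-transferred compounds for 15 min at room temperature, then flap DNA substrate (50 nM final) was added. Plates were read at 0 and 15 min, and normalized concentration–response data were fitted to a four-parameter Hill equation.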
Pol iota inh = blocks human DNA polymerase iota activity | Q9UNA4 | Pol iota fluorescent replication assay, 10 min | Potency, µM (highest dose often 115 µM), most hits filed as inhibitors | 390,000 compounds, 1% hits | AID 588590
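Fluorescent replication assay read twice, at 0 min and 10 min after adding 50 nM (final) substrate. Enzyme (10 nM) and compounds were first incubated 15 min at room temperature; enzyme-free buffer wells were negative controls.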
WRN helicase inh = WRN helicase (human) inhibition | 360,000 compounds, 0.46% hits | WRN helicase unwinding, fluorescent forked duplex, kinetic | Q14191 | AID 651768 | Potency, µM (doses to about 114 µM), usual class: inhibitors; also: nearly all actives have a fitted effect of over 55% in size
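WRN at 20 nM final preincubated with compound 15 min at room temperature; reaction started with 100 nM fluorophore/quencher forked duplex oligonucleotide and 2 mM ATP final. Unwinding followed kinetically by red fluorescence (ex 525, em 598 nm).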
POLH inh = blocks human DNA polymerase eta activity. Q9Y253. recombinant Pol eta, fluorescent DNA replication assay. Potency, µM (series often up to 114 µM), most hits filed as inhibitors. 390,000 compounds, 1.2% hits
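Pol eta at 10 nM preincubated with compounds 15 min at room temperature; reaction started with fluorescent substrate (50 nM final) and read kinetically at 0 and 10 min.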
POLB inh = DNA polymerase beta (human) inhibition | P06746 | Pol beta primer extension/strand displacement, fluorescence kinetic | Potency, µM (titrated, usually from 114 µM), usual class: inhibitors | 340,000 compounds, 1.3% hits | AID 485314
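Pol beta (10 nM) was preincubated with compound for 15 min at room temperature. The reaction was then started with 50 nM substrate and read immediately and after a further 10 min at room temperature.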
PGK validate = TbPGK inhibition, hit validation. TbPGK coupled GAPDH assay, Kinase-Glo luminescence. 500 compounds, 79% hits. shares compounds with POLK inh. Potency, µM (doses to about 57.5 µM), most hits filed as inhibitors; also: nearly all actives have a fitted effect of over 65% in size
Target sequence (P07378 whole entry, looked up): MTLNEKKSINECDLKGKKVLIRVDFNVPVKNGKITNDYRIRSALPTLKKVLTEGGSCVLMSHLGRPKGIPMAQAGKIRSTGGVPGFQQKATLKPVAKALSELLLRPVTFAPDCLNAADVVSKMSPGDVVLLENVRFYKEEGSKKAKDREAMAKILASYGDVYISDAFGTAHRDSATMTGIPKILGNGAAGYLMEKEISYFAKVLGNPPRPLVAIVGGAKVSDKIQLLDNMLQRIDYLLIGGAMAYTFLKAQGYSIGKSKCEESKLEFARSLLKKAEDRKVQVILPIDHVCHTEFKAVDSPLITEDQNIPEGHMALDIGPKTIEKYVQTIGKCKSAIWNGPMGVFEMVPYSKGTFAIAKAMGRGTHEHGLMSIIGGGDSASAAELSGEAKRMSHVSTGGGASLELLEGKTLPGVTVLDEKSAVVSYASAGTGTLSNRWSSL
Pol iota confirm = Human Pol iota inhibitor confirmatory assay | shares compounds with POLK inh | Pol iota primer extension, TAMRA/BHQ fluorescence | Potency, µM, hits mostly inhibitors | 1,500 compounds, 77% hits | AID 720496
Each line names hits and unclear results; the compound was inactive in the other large screens (follow-up assays come after a bar, where shown). An excerpt weighted towards active compounds, which were near 2.4% of everything screened. Calls follow the shape of the dose curve; as a rule, active = well fitted curve in the direction sought with a large enough effect; inconclusive = small, poorly fitted or top-dose-only effect, or another doubt; inactive = no such curve, though single readings can be large; an effect the other way counts as inactive or inconclusive.

COCCNc1ncnc2ccc(-c3ccccc3C)cc12	none (no result: FEN1 inhibitor, Pol iota inh, WRN helicase inh, POLH inh, POLB inh)
O=C(Nc1cccc(N=Cc2cc(Cl)cc(Br)c2O)c1)c1ccco1	WRN helicase inh inconclusive, POLH inh inconclusive
Cc1nc2cc(-c3ccccc3)sc2c(=O)n1N	none | PGK validate 8.19µM
Cc1ccc(NC(=O)CSc2nc3ccccc3c3nc(CCn4c(C)nc5ccccc54)nn23)cc1F	Pol iota inh 79.4µM, POLH inh inconclusive, POLB inh inconclusive (no result: WRN helicase inh) | Pol iota confirm inconclusive
N/C(=N\OC(=O)c1ccccc1)c1ccccn1	none | PGK validate 10.3µM
CCCCn1c(N)c(-c2nc3ccccc3o2)c2c([N+](=O)[O-])nn(C)c(=O)c21	FEN1 inhibitor inconclusive, Pol iota inh inconclusive, WRN helicase inh inconclusive, POLH inh inconclusive, POLB inh inconclusive | Pol iota confirm 42
COc1ccc(OC)c(NC(=O)Cn2c(=O)cc(-c3ccccc3)c3c(C)nn(C)c32)c1	POLH inh inconclusive, POLB inh inconclusive (no result: WRN helicase inh) | Pol iota confirm 47
CC(=O)[C@]1(O)CCC2C3CC(C)C4=CC(=O)C=CC4(C)[C@@]3(F)C(O)C[C@]21C (stereo partly drawn)	none (no result: FEN1 inhibitor, Pol iota inh, WRN helicase inh, POLH inh, POLB inh)
CCCC(=O)Nc1ncnc2c1ncn2C1OC2COP(=O)(O)OC2C1OC(=O)CCC (stereo not drawn)	none (no result: FEN1 inhibitor, Pol iota inh, WRN helicase inh, POLH inh, POLB inh)
COCCNC(=O)CCCn1c(SCC(=O)Nc2ccc(F)cc2)nc2c(sc3ccccc32)c1=O	none (no result: WRN helicase inh)
CCC1CCc2c(sc(NC(=O)C3CC=CCC3C(=O)O)c2C#N)C1 (stereo not drawn)	POLH inh inconclusive, POLB inh 79µM | PGK validate inconclusive
COc1cc(-c2oc3cc(O)cc(O)c3c(=O)c2O[C@@H]2O[C@H](CO)[C@@H](O)[C@H](O)[C@H]2O)cc(OC)c1O	none (no result: FEN1 inhibitor, Pol iota inh, WRN helicase inh, POLH inh, POLB inh)
CCOC(CNc1ncnc2sc(-c3ccccc3)cc12)OCC	FEN1 inhibitor inconclusive
O=C(Nc1ccncc1)c1ccc(S(=O)(=O)Nc2ccccc2)cc1	none
C[C@@H]1O[C@@H](O[C@@H]2[C@@H](O)[C@H](OCCc3ccc(O)c(O)c3)O[C@H](CO)[C@H]2OC(=O)/C=C/c2ccc(O)c(O)c2)[C@H](O)[C@H](O)[C@H]1O	POLK inh 22µM, FEN1 inhibitor inconclusive, Pol iota inh inconclusive (no result: POLB inh) | Pol iota confirm 21
CC(C)C[C@@H](CN=[N+]=[N-])N1CCN(CCc2ccccc2)CCC1=O	none (no result: WRN helicase inh, POLH inh, POLB inh)
CCOc1ccc(/C=N/NC(=O)c2cc3c(OC)cccc3[nH]2)cc1	FEN1 inhibitor inconclusive, Pol iota inh 25µM, POLH inh inconclusive, POLB inh 50µM | Pol iota confirm inconclusive
COc1cccc(CNC(=O)CCCN2C(=O)CSc3c2c(C)nn3-c2ccccc2)c1	none (no result: WRN helicase inh)
O=C1c2c(O)cc(O)cc2O[C@H](c2ccc(O)cc2)[C@H]1O	none (no result: POLB inh)
CC(C)CN(CC(C)C)c1ccc(/C=C/c2nc3ccccc3s2)cc1	Pol iota inh inconclusive (no result: WRN helicase inh, POLH inh, POLB inh)
CCOc1ccc(NC(=O)Nc2nnc(N3CCCCC3C)s2)cc1 (stereo not drawn)	none (no result: WRN helicase inh)
Cc1ccc(-c2cc(C(=O)Nc3ccc(S(=O)(=O)N4CC(C)OC(C)C4)cc3)[nH]n2)c(O)c1 (stereo not drawn)	POLK inh inconclusive, FEN1 inhibitor inconclusive, Pol iota inh 40µM, WRN helicase inh inconclusive, POLB inh 18µM | Pol iota confirm 75
NC(=O)CC[C@@H]1NC(=O)[C@H](CO)NC(=O)c2cc([N+](=O)[O-])cc(I)c2NCCCC[C@@H](C(N)=O)NC(=O)[C@H](Cc2ccc(O)cc2)NC1=O	Pol iota inh inconclusive
CCC(=O)N(C1=C(NC(C)C)C(=O)c2ccccc2C1=O)C(C)C	Pol iota inh inconclusive
O=c1c(OC2OC(CO)C(O)C(O)C2O)c(-c2ccc(O)c(O)c2)oc2cc(O)cc(O)c12 (stereo not drawn)	POLK inh 18µM, FEN1 inhibitor inconclusive, Pol iota inh 25µM, POLH inh inconclusive | PGK validate inconclusive

Bioassay records as filed in PubChem BioAssay.
